Data published in PubChem BioAssay AID1159580 (chemical genetic matrix, 2015).
In all, about 5,500 compounds went through this assay and about 2,000 (36%) were called active. About 18% were inconclusive and are not listed. Rule as the data show it: active = normalized growth mostly below about 0.91 (no sharp cut-off); inconclusive = no clear call, values can overlap the other calls; inactive = mostly above about 0.92. The list shows a part of the results.

Test: chemical genetic growth profiling, strain panel (AID 1159580);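 also: tested at 20 µM; growth read once vehicle control cultures reached saturation at 30 °C; 1 = growth at the plate median or of vehicle wells; lower values mean less growth of the strain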
Conditions: growth OD

Measured: normalized growth

C=CCc1cc(OC)c2c(c1OC)OCO2
active: S. cerevisiae deletion strains, locus YKL068W, active compounds read low 0.94 | S. cerevisiae deletion strains, locus YKR026C, strain gcn3, active compounds read low 0.909 | S. cerevisiae deletion strains, locus YKR091W, strain srl3, active compounds read low 0.922 | S. cerevisiae deletion strains, locus YLL026W, active compounds read low 0.923 | S. cerevisiae deletion strains, locus YLR102C, strain apc9, active compounds read low 0.923 | S. cerevisiae deletion strains, locus YLR320W, strain mms22, active compounds read low 0.666 | S. cerevisiae deletion strains, locus YML124C, strain tub3, active compounds read low 0.931 | S. cerevisiae deletion strains, locus YMR129W, active compounds read low 0.921 | S. cerevisiae deletion strains, locus YMR205C, strain PFK2, active compounds read low 0.83 | S. cerevisiae deletion strains, locus YNL071W, strain lat1, active compounds read low 0.737 | S. cerevisiae deletion strains, locus YNL233W, strain BNI4, active compounds read low 0.835 | S. cerevisiae deletion strains, locus YNL307C, strain MCK1, active compounds read low 0.862 | S. cerevisiae deletion strains, locus YOR184W, strain ser1, active compounds read low 0.872 | S. cerevisiae deletion strains, locus YPL240C, strain hsp82, active compounds read low 0.927 | S. cerevisiae deletion strains, locus YPR119W, strain clb2, active compounds read low 0.926
inactive: S. cerevisiae deletion strains, locus YJR075W, strain HOC1, active compounds read low 0.928 | S. cerevisiae deletion strains, locus YKL009W, strain mrt4, active compounds read low 0.953 | S. cerevisiae deletion strains, locus YKL085W, strain MDH1 (second series), active compounds read low 0.939 | S. cerevisiae deletion strains, locus YKL085W, strain MDH1, active compounds read low 0.939 | S. cerevisiae deletion strains, locus YKL160W, strain elf1, active compounds read low 0.915 | S. cerevisiae deletion strains, locus YKL190W, strain CNB1, active compounds read low 0.964 | S. cerevisiae deletion strains, locus YKR001C, strain vps1, active compounds read low 0.953 | S. cerevisiae deletion strains, locus YLL001W, strain dnm1, active compounds read low 0.96 | S. cerevisiae deletion strains, locus YLL041C, strain sdh2, active compounds read low 0.947 | S. cerevisiae deletion strains, locus YLR027C, strain aat2, active compounds read low 0.941 | S. cerevisiae deletion strains, locus YLR039C, strain RIC1, active compounds read low 1.03 | S. cerevisiae deletion strains, locus YLR058C, strain SHM2, active compounds read low 0.976 | S. cerevisiae deletion strains, locus YLR113W, strain HOG1, active compounds read low 0.957 | S. cerevisiae deletion strains, locus YLR221C, strain rsa3, active compounds read low 0.948 | S. cerevisiae deletion strains, locus YLR258W, strain gsy2, active compounds read low 0.941 | S. cerevisiae deletion strains, locus YLR262C, strain YPT6 (second series), active compounds read low 0.903 | S. cerevisiae deletion strains, locus YLR262C, strain YPT6, active compounds read low 1.06 | S. cerevisiae deletion strains, locus YLR268W, strain sec22, active compounds read low 1.01 | S. cerevisiae deletion strains, locus YLR330W, strain CHS5, active compounds read low 0.967 | S. cerevisiae deletion strains, locus YLR342W, strain FKS1 (second series), active compounds read low 0.953 | S. cerevisiae deletion strains, locus YLR342W, strain FKS1, active compounds read low 0.932 | S. cerevisiae deletion strains, locus YLR357W, strain rsc2, active compounds read low 1.07 | S. cerevisiae deletion strains, locus YLR370C, strain arc18, active compounds read low 0.924 | S. cerevisiae deletion strains, locus YLR371W, strain rom2, active compounds read low 0.943 | S. cerevisiae deletion strains, locus YLR384C, strain iki3, active compounds read low 0.935 | S. cerevisiae deletion strains, locus YLR418C, strain cdc73, active compounds read low 0.938 | S. cerevisiae deletion strains, locus YML016C, strain PPZ1, active compounds read low 0.988 | S. cerevisiae deletion strains, locus YML032C, strain rad52, active compounds read low 0.987 | S. cerevisiae deletion strains, locus YML120C, strain ndi1, active compounds read low 0.969 | S. cerevisiae deletion strains, locus YMR058W, strain fet3, active compounds read low 0.951 | S. cerevisiae deletion strains, locus YMR078C, strain ctf18, active compounds read low 0.943 | S. cerevisiae deletion strains, locus YMR125W, strain sto1, active compounds read low 0.896 | S. cerevisiae deletion strains, locus YMR223W, strain ubp8, active compounds read low 0.935 | S. cerevisiae deletion strains, locus YMR231W, strain pep5, active compounds read low 1 | S. cerevisiae deletion strains, locus YMR263W, strain SAP30, active compounds read low 0.94 | S. cerevisiae deletion strains, locus YMR307W, strain GAS1, active compounds read low 0.987 | S. cerevisiae deletion strains, locus YNL067W, strain RPL9B, active compounds read low 0.921 | S. cerevisiae deletion strains, locus YNL128W, strain TEP1, active compounds read low 0.971 | S. cerevisiae deletion strains, locus YNL153C, strain GIM3, active compounds read low 0.97 | S. cerevisiae deletion strains, locus YNL183C, strain NPR1, active compounds read low 0.916 | S. cerevisiae deletion strains, locus YNL209W, strain ssb2, active compounds read low 0.962 | S. cerevisiae deletion strains, locus YNL248C, strain rpa49, active compounds read low 0.969 | S. cerevisiae deletion strains, locus YNL250W, strain rad50, active compounds read low 0.967 | S. cerevisiae deletion strains, locus YNL271C, strain bni1, active compounds read low 0.929 | S. cerevisiae deletion strains, locus YNL298W, strain CLA4, active compounds read low 0.96 | S. cerevisiae deletion strains, locus YNL322C, strain KRE1 (second series), active compounds read low 0.933 | S. cerevisiae deletion strains, locus YNL322C, strain KRE1, active compounds read low 0.961 | S. cerevisiae deletion strains, locus YNR049C, strain mso1, active compounds read low 0.942 | S. cerevisiae deletion strains, locus YNR052C, strain pop2, active compounds read low 0.984 | S. cerevisiae deletion strains, locus YOL006C, strain TOP1, active compounds read low 0.589 | S. cerevisiae deletion strains, locus YOL012C, strain htz1 1.06 | S. cerevisiae deletion strains, locus YOL147C, strain pex11, active compounds read low 0.943 | S. cerevisiae deletion strains, locus YOR001W, strain rrp6, active compounds read low 0.949 | S. cerevisiae deletion strains, locus YOR061W, strain CKA2, active compounds read low 0.981 | S. cerevisiae deletion strains, locus YOR069W, strain VPS5, active compounds read low 0.99 | S. cerevisiae deletion strains, locus YOR070C, strain gyp1, active compounds read low 0.982 | S. cerevisiae deletion strains, locus YOR080W, strain dia2, active compounds read low 0.991 | S. cerevisiae deletion strains, locus YOR083W, strain WHI5, active compounds read low 0.951 | S. cerevisiae deletion strains, locus YOR106W, strain vam3, active compounds read low 0.956 | S. cerevisiae deletion strains, locus YOR136W, strain idh2, active compounds read low 0.974 | S. cerevisiae deletion strains, locus YOR144C, strain elg1, active compounds read low 0.952 | S. cerevisiae deletion strains, locus YOR231W, strain MKK1, active compounds read low 0.999 | S. cerevisiae deletion strains, locus YOR265W, strain rbl2, active compounds read low 0.967 | S. cerevisiae deletion strains, locus YOR270C, strain vph1, active compounds read low 0.841 | S. cerevisiae deletion strains, locus YOR290C, strain snf2, active compounds read low 0.926 | S. cerevisiae deletion strains, locus YOR316C, strain cot1, active compounds read low 0.929 | S. cerevisiae deletion strains, locus YPL051W, strain arl3, active compounds read low 0.998 | S. cerevisiae deletion strains, locus YPL055C, strain LGE1, active compounds read low 0.908 | S. cerevisiae deletion strains, locus YPL078C, strain atp4, active compounds read low 0.906 | S. cerevisiae deletion strains, locus YPL106C, strain sse1, active compounds read low 0.987 | S. cerevisiae deletion strains, locus YPL241C, strain CIN2, active compounds read low 0.967 | S. cerevisiae deletion strains, locus YPL256C, strain CLN2, active compounds read low 0.977 | S. cerevisiae deletion strains, locus YPR141C, strain kar3, active compounds read low 0.94 | S. cerevisiae deletion strains, locus YPR163C, strain tif3, active compounds read low 0.968 | S. cerevisiae deletion strains, locus YPR167C, strain met16, active compounds read low 0.939 | S. cerevisiae deletion strains, strain wtn01, active compounds read low 0.933 | S. cerevisiae strains, strain wild type, active compounds read low 0.999
